Among the data in the supplement of paper PMC7366291 are glomerular separation values, retold here.

Structures can show the parent of a compound that is named as a salt. ± gives the standard deviation.

The test system of this assay is Danio rerio Tg(wt1b:EGFP) embryo, pronephros. As to the kind of experiment: glomerular separation, fold change vs DMSO control; higher = glomeruli further apart (abnormal). As to conditions: 25 µM; exposure: 24-48 hpf. In a few lines: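 In HEPES-buffered E3 with 0.003% PTU and 0.5% DMSO, dechorionated Tg(wt1b:EGFP) zebrafish embryos were exposed to 25 μM compound from 24 to 48 hpf at 28.5°C. Pronephroi were then imaged dorsally at 470 nm in 10 z-slices, in 96-well plates filled with agarose. On maximum projections, a Fiji macro turned 16 manually placed reference points into distances and angles, and values more than 2 SD from the feature mean were excluded. Features are fold changes relative to the mean of DMSO-treated embryos from the same day.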
Compound `CC(=O)c1ccc(S(=O)(=O)NC(=O)NC2CCCCC2)cc1` [Acetohexamide] registered a glomerular separation of 0.839 ± 0.25.

In turn, `Cn1c(NCCN(CCO)CCCc2ccc([N+](=O)[O-])cc2)cc(=O)n(C)c1=O` [Nifekalant] displayed a glomerular separation of 0.925 ± 0.31. `CCCCCCCN(CC)CCCC(O)c1ccc(NS(C)(=O)=O)cc1` (stereo not given) [Ibutilide fumarate] yielded a glomerular separation of 0.897 ± 0.24.

Compound `CCN(CC)CCNC(=O)COc1ccc(OC)cc1` [Mefexamide hydrochloride] came in with a glomerular separation of 1.52 ± 0.84. With `O=C(CCCCC(=O)Nc1c(I)cc(I)c(C(=O)O)c1I)Nc1c(I)cc(I)c(C(=O)O)c1I` [Iodipamide], the glomerular separation came out at 0.857 ± 0.54. With `Cc1ccsc1/C=C/C1=NCCCN1C` [Morantel tartrate], the glomerular separation worked out at 0.982 ± 0.26. `COc1cccc2c1C(=O)c1c(O)c3c(c(O)c1C2=O)C[C@@](O)(C(C)=O)C[C@@H]3O[C@H]1C[C@H](N)[C@H](O)[C@H](C)O1` [Daunorubicin hydrochloride] had a glomerular separation of 0.979 ± 0.36. In the case of `CCOC1O[C@H]([C@@H](COCc2ccccc2)OCc2ccccc2)[C@H](OCc2ccccc2)[C@H]1O` (stereo not given in full) [Tribenoside], the glomerular separation amounted to 1.42 ± 0.96. In the case of `C#C[C@]1(O)CC[C@H]2[C@@H]3CCC4=CC(=O)CC[C@@H]4[C@H]3CC[C@@]21CC` [Norgestrel-(-)-D], the glomerular separation is 0.798 ± 0.23.

In turn, `O=C(O)Cc1ccccc1Nc1c(Cl)cccc1Cl` [Diclofenac sodium] returned a glomerular separation of 3.78 ± 1.9.

`Nc1ccc(O)c(C(=O)O)c1` [Mesalamine] showed a glomerular separation of 1.23 ± 0.36. As for `CC[C@H](C)C(=O)O[C@H]1CCC=C2C=C[C@H](C)[C@H](CC[C@@H]3C[C@@H](O)CC(=O)O3)[C@H]21` [Mevastatin], the glomerular separation is 4.87 ± 2.8. `CC1(C)OC(=O)NC1=O` [Dimethadione] returned a glomerular separation of 1.27 ± 0.36. In turn, `CC[C@H](c1ccc(O)cc1)[C@@H](CC)c1ccc(O)cc1` [Hexestrol] registered a glomerular separation of 1.04 ± 0.38.

On to `CS(=O)(=O)Nc1ccc([N+](=O)[O-])cc1Oc1ccccc1` [Nimesulide], for which the glomerular separation was 3.39 ± 1.9. Turning to `Cc1noc(NS(=O)(=O)c2ccc(N)cc2)c1C` [Sulfisoxazole], the glomerular separation is 0.975 ± 0.37. For the compound `CN(Cc1ccc(C(C)(C)C)cc1)Cc1cccc2ccccc12` [Butenafine Hydrochloride], the glomerular separation stood at 0.932 ± 0.4. Consider `CC1Cc2ccccc2N1NC(=O)c1ccc(Cl)c(S(N)(=O)=O)c1` (stereo not given) [Indapamide], for which the glomerular separation was 1.2 ± 0.88. Turning to `C[C@H]1C[C@H]2[C@@H]3CCC4=CC(=O)C=C[C@]4(C)[C@@]3(F)[C@@H](O)C[C@]2(C)[C@@]1(O)C(=O)CO` [Betamethasone], the glomerular separation was determined as 1.2 ± 0.31. `Nc1nc(N)nc(-c2cc(Cl)ccc2Cl)n1` [Irsogladine maleate] returned a glomerular separation of 1.11 ± 0.39.

Take `CCc1nc(N)nc(N)c1-c1ccc(Cl)cc1` [Pyrimethamine]: the glomerular separation was determined as 0.78 ± 0.26. `CC1CNc2c(cccc2S(=O)(=O)N[C@@H](CCCNC(=N)N)C(=O)N2CC[C@@H](C)C[C@@H]2C(=O)O)C1` (stereo not given in full) [Argatroban] returned a glomerular separation of 1.4 ± 1. Next, `O=C1CCc2cc(OCCCCc3nnnn3C3CCCCC3)ccc2N1` [Cilostazol]: 1.05 ± 0.38.

On to `CN1CCN(C2=Nc3cc(Cl)ccc3Nc3ccccc32)CC1` [Clozapine], for which the glomerular separation was found to be 0.792 ± 0.2. For the compound `CN(C)CCOC(c1ccc(Cl)cc1)c1ccccn1` (stereo not given) [Carbinoxamine maleate salt], the glomerular separation amounted to 0.746 ± 0.34. The compound `O=C(O)CCC(=O)c1ccc(-c2ccccc2)cc1` [Fenbufen] returned a glomerular separation of 6.73 ± 2.4. For `CCCC(C(=O)OCCN(CC)CC)(c1ccccc1)c1ccccc1` [Proadifen hydrochloride], the glomerular separation was 0.771 ± 0.16. For the compound `COc1cc(Cc2cnc(N)nc2N)cc(OC)c1OC` [Trimethoprim], the glomerular separation stood at 1.48 ± 0.76. Next, `Nc1ccc(S(=O)(=O)Nc2ccnn2-c2ccccc2)cc1` [Sulfaphenazole]: 1.06 ± 0.3; `CN1C(C(=O)Nc2ccccn2)=C(O)c2sccc2S1(=O)=O` [Tenoxicam]: 0.97 ± 0.16; `CCc1cccc(CC)c1NC(=O)CN(CC(=O)O)CC(=O)O` [Etifenin]: 1.34 ± 0.55. As for `Nc1nc(=S)c2ncn([C@@H]3O[C@H](CO)[C@@H](O)[C@H]3O)c2[nH]1` [Thioguanosine], the glomerular separation is 1.01 ± 0.38. Turning to `COc1nc(N)nc2c1ncn2[C@@H]1O[C@H](CO)[C@@H](O)[C@@H]1O` [Nelarabine], the glomerular separation is 0.929 ± 0.39.

The compound `Cc1cc(C(C)(C)C)c(O)c(C)c1CC1=NCCN1` [Oxymetazoline hydrochloride] came in with a glomerular separation of 1.08 ± 0.39.

In turn, `COCCOC(=O)C1=C(C)NC(C)=C(C(=O)OC(C)C)C1c1cccc([N+](=O)[O-])c1` (stereo not given) [Nimodipine] showed a glomerular separation of 1.64 ± 1.1. `O=C(COc1ccc(Cl)cc1)N1CCN(Cc2ccc3c(c2)OCO3)CC1` [Fipexide hydrochloride] returned a glomerular separation of 1.26 ± 0.55. `CC1(C)O[C@@H]2C[C@H]3[C@@H]4CCC5=CC(=O)CC[C@]5(C)[C@@]4(F)[C@@H](O)C[C@]3(C)[C@]2(C(=O)CCl)O1` [Halcinonide] had a glomerular separation of 2.01 ± 0.91.

Consider `CC(C)(C)NC[C@H](O)COc1nsnc1N1CCOCC1` [Timolol maleate salt], for which the glomerular separation was determined as 0.812 ± 0.37. Consider `CN1C2CCCC1CC(NC(=O)c1nn(C)c3ccccc13)C2` (stereo not given) [Granisetron], for which the glomerular separation amounted to 0.791 ± 0.23.

Compound `COc1ccccc1N1CCN(CC(O)COc2cccc3ccccc23)CC1` (stereo not given) [Naftopidil dihydrochloride] came in with a glomerular separation of 0.922 ± 0.42.
